Inconclusive results are not listed. Activity calls are given as the source filed them. The calls were made as follows: active = hit-call score of the fitted dose curve at least 0.9, where 1 is the maximum; inconclusive = response in the unintended direction; inactive = score below 0.9.
Assay: ATG_XTT_Cytotoxicity: Cytotoxicity Assessment in the Attagene TRANS-FACTORIAL HepG2 Assay (AID 2283584);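 as to AC50: cells exposed to compound for 24 h before reading; active means loss of viability signal versus DMSO baseline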
Protocol: ATG_XTT_Cytotoxicity is a cell-based, single-readout assay that uses HepG2, a human liver cell line, with measurements taken at 24 hours after chemical dosing in a 24-well plate.ATG_XTT_Cytotoxicity is one of one assay component(s) measured or calculated from the ATG_XTT_Cytotoxicity assay. It is designed to make measurements of cell number, a form of viability reporter, as detected with […] signals by XTT cytotoxicity assay technology.Data from the assay component ATG_XTT_Cytotoxicity was analyzed into 1 assay endpoint. This assay endpoint, ATG_XTT_Cytotoxicity, was analyzed in the positive analysis fitting direction relative to DMSO as the negative control and baseline of activity. Using a type of viability reporter, loss-of-signal activity can be used to understand changes in the viability. Furthermore, this assay endpoint can be referred to as a primary readout, because the performed assay has only produced 1 assay endpoint. To generalize the intended target to other relatable targets, this assay endpoint is annotated to the cell cycle intended target family, where the subfamily is cytotoxicity.
Human liver HepG2 cells are transiently transfected with multiple reporter transcription units (MRTUs) in 6-well plates using FuGene 6 reagent (Roche; 3 ml FuGene/1 mg DNA). The MRTU constructs are regulated by a cis-regulating element (promoter). […] A major difference between the CIS and TRANS system is that in CIS activities of endogenous TFs are measured, whereas the TRANS assay evaluates changes in activities of exogenous, chimeric NR-Gal4 proteins. […] At the end of 24 hour incubation, total RNA was isolated using TriZol reagent (Invitrogen). The isolated RNA is then reverse-transcribed using oligo(dT) primer and Mo-MLV reverse transcriptase (Invitrogen) with DNAse I (Ambion) treatment for 30 min. The one-tenth of the produced cDNA was amplified by PCR using Taq DNA polymerase (Invitrogen) and two reporter sequence-specific primers. The PCR products were fluorescently labeled by primer extension with 6-arboxyfluorescein (6-FAM) 5'-labeled reporter sequence-specific primer (2 min at 95 C, 20 s at 68 C and 10 min at 72 C) and these products were digested with 5U of HpaI (New England Biolabs) for 2h at 37 C. The fragments were purified using Qiaquick PCR columns (Qiagen), analyzed on an ABI 3130xL genetic analyzer (Applied Biosystems) with peak positions identified by using a set of X-rhodamine (ROX)-labeled MapMarker1000 molecular weight standards (BioVentures). The raw capillary electrophoresis data was processed using Attagraph software (Attagene).

| Compound | outcome | AC50 |
| --- | --- | --- |
| CNC(=N[N+](=O)[O-])NCC1CCOC1 (stereo not given) | inactive | – |
| Nc1ccccc1C(=O)OCCc1ccccc1 | inactive | – |
| C=CCc1ccc(OC(=O)Cc2ccccc2)c(OC)c1 | inactive | – |
| CCC(C)c1cc([N+](=O)[O-])cc([N+](=O)[O-])c1OC(=O)C=C(C)C (stereo not given) | inactive | – |
| CC1(C)C(=O)NC(=O)NC1=O | inactive | – |
| O=[N+]([O-])c1ccc(Cl)cc1 | inactive | – |
| CC(C)C#N | inactive | – |
| O=[N+]([O-])O.O=[N+]([O-])O.[Cd] | – | 12.3 µM (active) |
| C=CC(=O)OC | inactive | – |
| C=C(Cl)Cl | inactive | – |
| BrCBr | inactive | – |
| O=C=Nc1ccccc1 | inactive | – |
| CC1(C)CC(=O)CC(C)(C)N1[O] | inactive | – |
| O=c1c2ccccc2c(=O)c2c1cc(Cl)c1[nH]c3c([nH]c12)c(Cl)cc1c(=O)c2ccccc2c(=O)c13 | inactive | – |
| NNc1ccccc1 | inactive | – |
| O=[N+]([O-])c1cc(C(F)(F)F)c(Cl)c([N+](=O)[O-])c1Cl | – | 57.7 µM (active) |
| C[N+](C)(C)CC(=O)[O-] | inactive | – |
| N#CCCCCC#N | inactive | – |
| c1ccc2c(c1)CCCC2 | inactive | – |
| CCC1CCC(=O)O1 (stereo not given) | inactive | – |

| Compound | outcome | AC50 |
| --- | --- | --- |
| O=C(O)CCl | inactive | – |
| C=C(Cl)CCl | inactive | – |
| CCc1cccc(C)c1N(C(=O)CCl)[C@@H](C)COC | inactive | – |
| [Cl-].[Cl-].[Cl-].[Yb+3] | inactive | – |
| c1cc(OCC2CO2)ccc1Cc1ccc(OCC2CO2)cc1 (stereo not given) | inactive | – |
| C[C@]12CC[C@H](O)C[C@H]1CC[C@@H]1[C@@H]2C[C@@H](O)[C@]2(C)[C@@H](C3=CC(=O)OC3)CC[C@]12O | inactive | – |
| O=C(O)c1cc[c]([Hg][Cl])cc1 | inactive | – |
| COc1ccc(CO)cc1 | inactive | – |
| CC(C)CCCCCCCOP(=O)(Oc1ccccc1)Oc1ccccc1 | inactive | – |
| Cc1ccc(N(SC(F)(Cl)Cl)S(=O)(=O)N(C)C)cc1 | – | 38.7 µM (active) |
| C[N+](C)(C)CC(=O)O | inactive | – |
| O=C(NC(=O)c1c(F)cccc1F)Nc1ccc(Oc2ccc(C(F)(F)F)cc2Cl)cc1F | inactive | – |
| CCC(Br)(CC)C(=O)NC(N)=O | inactive | – |
| C=CC(=O)OCC(CC)CCCC (stereo not given) | inactive | – |
| N#CCCCl | inactive | – |
| O=C(O)C(Br)Br | inactive | – |
| C=Cc1cccc(CCl)c1 | inactive | – |
| Nc1ccccc1C(=O)Oc1ccc2ccccc2c1 | inactive | – |
| CCC(C)(C)O | inactive | – |
| Oc1ccc(Cl)cc1 | inactive | – |
